RXFP1 antag – qHTS Assay for Antagonists of the Relaxin Receptor RXFP1 | Relaxin receptor 1 (Homo sapiens), Q9HBX9 | HEK293-RXFP1, relaxin-stimulated cAMP HTRF, 30 min; stronger effect = lower value | activity change, negative = inhibition, % at 57.5 µM | actives 0.59% (n = 350,000) | AID 1259400, 2018;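 active means activity change of -60% or lower, but not beyond a set lower limit; inconclusive means change between -60% and -40%, or beyond the set limit; inactive means change above -40%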; further: on the % scale 0 is the no-effect control and ±100 the full control effect
Target sequence (Q9HBX9 whole entry, looked up): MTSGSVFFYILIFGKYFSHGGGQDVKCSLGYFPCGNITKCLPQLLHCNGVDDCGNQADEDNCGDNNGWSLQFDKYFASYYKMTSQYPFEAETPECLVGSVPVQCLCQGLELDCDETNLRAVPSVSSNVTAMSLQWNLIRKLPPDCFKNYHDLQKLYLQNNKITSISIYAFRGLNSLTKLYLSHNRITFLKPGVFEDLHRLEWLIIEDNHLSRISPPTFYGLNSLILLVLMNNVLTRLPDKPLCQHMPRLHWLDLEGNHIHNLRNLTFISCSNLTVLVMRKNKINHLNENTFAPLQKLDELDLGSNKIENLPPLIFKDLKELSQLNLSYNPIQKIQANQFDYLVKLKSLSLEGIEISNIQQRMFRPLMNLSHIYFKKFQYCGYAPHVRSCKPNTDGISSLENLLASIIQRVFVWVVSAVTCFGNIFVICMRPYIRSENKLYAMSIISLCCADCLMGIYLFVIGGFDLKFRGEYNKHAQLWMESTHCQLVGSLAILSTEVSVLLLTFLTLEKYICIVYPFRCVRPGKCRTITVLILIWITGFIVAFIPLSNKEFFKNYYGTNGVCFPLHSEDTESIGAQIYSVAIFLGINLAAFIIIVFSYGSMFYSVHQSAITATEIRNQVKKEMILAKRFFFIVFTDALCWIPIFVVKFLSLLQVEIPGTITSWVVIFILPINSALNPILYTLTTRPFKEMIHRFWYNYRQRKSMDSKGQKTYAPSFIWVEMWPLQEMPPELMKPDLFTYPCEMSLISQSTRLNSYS
RXFP1 agonist – qHTS Assay for Agonists of the Relaxin Receptor RXFP1 | Relaxin receptor 1 (Homo sapiens), Q9HBX9 | HEK293T-RXFP1 cAMP TR-FRET, 30 min; response scale: percent of porcine relaxin response, buffer zero | Potency, µM (titrated, usually from 57.5 µM), inactives show top-dose activation, usual class: activators | actives 0.3% (n = 370,000); further: potency means the concentration at half of the fitted maximal effect; on the % scale 0 is the no-effect control and ±100 the full control effect; nearly all actives have a fitted effect of over 60% in size
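Agonist response is measured as cAMP accumulation in an RXFP1-transfected HEK293T line under PDE4 inhibition. Values are scaled between buffer-only and 29 nM porcine relaxin, and EC50s come from standard Hill equation fits.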
KinaseGlo FLuc – Counterscreen for Luciferase (Kinase-Glo TM) Inhibition; Luciferin 4-monooxygenase (Photuris pensylvanica), Q27757; Kinase-Glo luciferase, ATP luminescence, 8 min; Potency, µM (doses to about 38.3 µM), without a hit: top-dose activity change, negative = inhibition, actives largely listed as inhibitors; actives 0.28% (n = 200,000); AID 1379, 2008; further: potency means the concentration at half of the fitted maximal effect; on the % scale 0 is the no-effect control and ±100 the full control effect; nearly all actives have a fitted effect of over 60% in size
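Compound is pinned into ATP-containing buffer (10 uM ATP, imidazole pH 7.2, 7 mM MgCl2). Kinase-Glo luciferase reagent is then added. Light output is recorded following an 8-min room-temperature incubation.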
miR-21 act – qHTS Assay for Modulators of miRNAs and/orActivators of miR-21; HeLa miR-21 FLuc reporter, luciferase, 48 h; Potency, µM (top dose mostly 38.3 µM), inactives show at the top dose activity change, positive = activation, actives largely listed as activators; 340,000 tested, under 10 active;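 further: % of control where 0% means no effect; miR-21 action dims this reporter so a rising signal means less miR-21 action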
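HeLa miR-21-FLuc reporter line, endogenous miR-21; 2000 cells/well in DMEM/10% FBS; compound titration up to ~40uM final, 48 h, 37 degree Celsius; luciferase detection reagent, 15 min lysis, CCD luminescence.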
gsp agonist – qHTS for Agonist of gsp, the Etiologic Mutation Responsible for Fibrous Dysplasia/McCune-Albright Syndrome: qHTS; actives 0.13% (n = 340,000); gsp mutant cells, cAMP HTRF, 30 min; Potency, µM (doses to about 76.9 µM), for inactives: at the top dose activation (cAMP increase), usual class: activators; active means well fitted activation curve with a large enough effect; inconclusive means small, poorly fitted or top-dose-only effect, or another doubt; inactive means no such curve, though single readings can be large or run the other way; cell line not stated here;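 further: phosphodiesterase inhibitor Ro 20-1724 added with compounds to block cAMP breakdown; potency means the concentration at half of the fitted maximal effect; nearly all actives have a fitted effect of over 60% in size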
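Cells in DMEM/10% FBS with G418 were pretreated with compounds in DMSO plus […] (300 uM stock) for 30 min at 37C. cAMP was measured by HTRF (cAMP-d2 plus anti-cAMP antibody-K) after 30 min at room temperature.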
gsp antagonist – qHTS for Antagonists of gsp, the Etiologic Mutation Responsible for Fibrous Dysplasia/McCune-Albright Syndrome: qHTS; gsp-mutant cells, cAMP HTRF, 30 min; Potency, µM (titrated, usually from 76.9 µM), inactives show at the top dose activity change, negative = inhibition, most hits filed as inhibitors; actives 0.4% (n = 340,000); AID 624288, 2012; calls by dose curve; cell line not stated here;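 further: intracellular cAMP measured with PDE inhibitor Ro 20-1724 present during compound exposure; potency means the concentration at half of the fitted maximal effect; on the % scale 0 is the no-effect control and ±100 the full control effect; nearly all actives have a fitted effect of over 65% in size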
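Measurement of cellular cAMP by homogeneous time-resolved fluorescence following a 30 min compound exposure at 37C. The PDE inhibitor […] was present throughout; the assay buffer was DPBS with 0.05% BSA and 0.005% Tween 20.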
Starred values were filed as active, the others as inactive; u = inconclusive; x = no result given; [ ] = dose if it differs, or a comment. Hits are enriched below; roughly 1% of the tested compounds scored in any of these assays. Unless noted, the call rests on the fitted dose curve; in most records, active means well fitted curve in the direction sought with a large enough effect; inconclusive means small, poorly fitted or top-dose-only effect, or another doubt; inactive means no such curve, though single readings can be large; an effect the other way counts as inactive or inconclusive.

SMILES	RXFP1 antag	RXFP1 agonist	KinaseGlo FLuc	miR-21 act	gsp agonist	gsp antagonist
CCOc1cc(/C=C2/NC(=O)N(CC(=O)Nc3cccc(C)c3)C2=O)ccc1OCC(N)=O	-8	0%	0%	-1%	-3%[15.4 µM]	3%
Cc1ccc2c(c1)c1c(c(=O)n(Cc3ccccc3)c(=O)n1Cc1ccccc1F)n2C	x	0%	x	7%	x	x
O=C(CCC1N=C2c3ccccc3N=C(SCc3ccc(F)cc3)N2C1=O)NCCc1ccccc1 (stereo not drawn)	u	8%	x	4%	x	x
Nc1ccn(C2CO[C@H](CO)O2)c(=O)n1 (stereo partly drawn)	14	x	x	x	x	x
CCc1noc(C)c1C(=O)OCC(=O)Nc1nc(-c2ccc(F)c(F)c2)cs1	-13	0%	x	x	8%	40µM*
CCOC(=O)c1ccccc1NS(=O)(=O)c1c(-c2ccc(C)cc2)csc1C(=O)OC	-17	0%	x	29%	x	x
COc1ccc(OC)c(CNC(=O)c2ccc(-c3nc(CSc4ccccc4)c(C)o3)cc2)c1	-12	-3%	x	4%	x	x
c1ccc(Nc2nc(Nc3ccccc3)nc(N3CCNCC3)n2)cc1	-101*	1%	x	6%	-25%	12%
CN(C)CCN(Cc1ccsc1)c1ccccn1	3	x	x	x	x	x
COc1cccc(C(=O)Nc2nc3ccccc3[nH]2)c1	6	2%	13µM*	25%	6%	-2%
Cc1ccc(-n2ncc(C(=O)NCc3ccc4c(c3)OCO4)c2C2CCN(C(=O)OC(C)(C)C)CC2)cc1C	-26	-1%	x	u	x	x
Cc1cn([C@@H](CCCCNC(=O)OC(C)(C)C)C(=O)NCCCCCCCCCCC(=O)N2CCN(C(=O)OC(C)(C)C)CC2)nn1	x	0%	x	x	x	28µM*
c1ccc(CCNCCCOc2cccc3ccccc23)cc1	-95*	1%	x	0%	-40%	4%
COc1ccc(OCC(=O)N2CCN(c3nnc(-c4ccc(C)cc4)c4ccccc34)CC2)cc1	-14	2%	x	7%	-3%[15.4 µM]	28µM*
Cc1cccc(N2CCN(C(=O)CCS(=O)(=O)c3ccc4c(c3)NC(=O)CO4)CC2)c1C	3	-1%	x	27%	-21%	32µM*
CC1CCc2cc(F)ccc2N1C(=O)CSc1nnc2c(n1)[nH]c1ccccc12 (stereo not drawn)	-62*	0%	3%	2%	0%[15.4 µM]	-25%
Cc1c(Cl)cccc1NC(=O)Cn1c(=O)n(Cc2ccco2)c(=O)c2sc3ccccc3c21	x	-1%	x	-5%	x	x
Oc1cccc2[nH]ccc12	-8	x	x	x	x	x
O=C(Cc1ccc(Cl)cc1)NN1C(=O)c2ccccc2C1=O	-1	0%	2%	-2%	13%	11%
COCCN=c1scc(-c2ccco2)n1/N=C/c1ccc(O)c(O)c1O	-104*	-2%	-2%	0%	-17%[15.4 µM]	u
CN(C)S(=O)(=O)Oc1cccc(C(=O)Nc2cccc(Cl)c2)c1	-4	-3%	1%	8%	-30%	28µM*
COC(=O)CCc1c(C)c(C(=O)c2ccc(F)cc2)c2ccccn12	-2	25%	1%	-5%	8%[15.4 µM]	-22%
COc1ccc2cc(-c3cc(C(=O)O)c4ccccc4n3)ccc2c1	-4	14%	7.9µM*	u	u	-10%
Cc1cccc(C)c1NC(=O)Cn1cnc2c(=O)n(C)c(=O)n(C)c21	-1	11%	9%	-5%	u	0%
COc1ccc(-n2nnc3c(=O)n(CC(=O)NCC4CCCO4)cnc32)cc1 (stereo not drawn)	4	11µM*	-1%	0%	7.9µM*	35%
SMILES	RXFP1 antag	RXFP1 agonist	KinaseGlo FLuc	miR-21 act	gsp agonist	gsp antagonist
CC1(C)O[C@@H]2[C@H](O1)[C@@H](COS(=O)(=O)O)O[C@H]2n1cnc2c(N)ncnc21	x	16µM*	x	x	x	x
CCn1c2ccccc2c2cc(/C=N/n3c(-c4cc(C)[nH]n4)n[nH]c3=S)ccc21	-29	-1%	x	14%	-1%[15.4 µM]	35µM*
O=C(N/N=C/c1cc(Br)c(O)c(Br)c1)c1cc2c(ccc3ccccc32)o1	-100*	6%	x	-9%	-36%[15.4 µM]	-30%
COc1ccccc1NC(=O)c1cccc(N2C(=O)C3C4C=CC(C4)C3C2=O)c1 (stereo not drawn)	-77*	-5%	x	-3%	u	-12%
O=C(O)c1cc(-c2ccco2)nc2ccc(Br)cc12	2	13µM*	-2%	-4%	u	10%
CCC(Cc1ccccc1)NC(=O)Cn1cccc1C(=O)c1ccccc1 (stereo not drawn)	-114*	0%	x	1%	3%	-11%
CC(C)C(=O)Nc1cccc(C2CN3CCSC3=N2)c1 (stereo not drawn)	10	x	x	x	x	x
Cc1cccc(NC(=O)c2cccc(NC(=O)Cc3cccs3)c2)c1	-107*	0%	-4%	-30%	19%	-12%
CC(=O)N(CC(=O)N(C)C)c1ccccc1	13	x	x	x	x	x
CCCn1c(=O)c2sccc2n2c(CCCC(=O)N3CCN(c4ccccc4)CC3)nnc12	-9	13%	x	1%	x	x
COC(=O)c1ccc(COc2ncnc3ccccc23)o1	8	16µM*	x	-5%	14%[15.4 µM]	13%
COc1ccc(-n2nc3ccc(NC(=O)c4c(OC)cccc4OC)cc3n2)cc1	-13	13%	x	-7%	x	x
O=[N+]([O-])c1ccc(NN=Cc2cc(Br)ccc2O)nc1	-74*	x	x	x	34%	-2%
CCC(Cc1ccccc1)NC(=O)c1csc2c1CCCCC2 (stereo not drawn)	x	0%	x	-2%	x	x
NS(=O)(=O)c1cccc(NC(=O)CSc2ncnc3ccccc23)c1	2	25µM*	x	-10%	u	-8%
COc1ccc(-c2noc(CCC(=O)N3CCN(c4cccc(OC)c4)CC3)n2)cc1	x	x	x	x	x	45µM*
CN1Cc2cc(C(=O)N3CCC(C4CCNCC4)CC3)ccc2NC(CC(=O)O)C1=O (stereo not drawn)	-4	x	x	x	x	x
CCOC(=O)c1oc2ccc(S(=O)(=O)n3nc(-c4ccc(OC)cc4)cc3N)cc2c1C	x	0%	2%	-4%	-14%	-16%

Assay outcomes: PubChem, National Center for Advancing Translational Sciences (NCATS)
